PI5P4Ka inh – blocks human PI5P4K alpha kinase activity; PI5P4Kalpha enzyme, ADP-Glo luminescence, 60 min; stronger effect = lower value; 330,000 tested, 1.2% active; P48426; max response, %; active = max response of -50% or lower; inconclusive = between -30% and -50%; inactive = -30% or higher; also: value at the top dose of about 77 µM
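Human PI5P4Kalpha with substrate in 0.038 M HEPES pH 7.4, 0.28 mM EGTA, 0.1% CHAPS, 5% DMSO; reaction started with 5 microM ATP (final), 60 min at room temperature. ADP formed read by ADP-Glo luminescence.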
POLH inh – blocks human DNA polymerase eta activity; Q9Y253; recombinant Pol eta, fluorescent DNA replication assay; Potency, µM (highest dose often 114 µM), usual class: inhibitors; 390,000 tested, 1.2% active
Target sequence (Q9Y253 whole entry, looked up): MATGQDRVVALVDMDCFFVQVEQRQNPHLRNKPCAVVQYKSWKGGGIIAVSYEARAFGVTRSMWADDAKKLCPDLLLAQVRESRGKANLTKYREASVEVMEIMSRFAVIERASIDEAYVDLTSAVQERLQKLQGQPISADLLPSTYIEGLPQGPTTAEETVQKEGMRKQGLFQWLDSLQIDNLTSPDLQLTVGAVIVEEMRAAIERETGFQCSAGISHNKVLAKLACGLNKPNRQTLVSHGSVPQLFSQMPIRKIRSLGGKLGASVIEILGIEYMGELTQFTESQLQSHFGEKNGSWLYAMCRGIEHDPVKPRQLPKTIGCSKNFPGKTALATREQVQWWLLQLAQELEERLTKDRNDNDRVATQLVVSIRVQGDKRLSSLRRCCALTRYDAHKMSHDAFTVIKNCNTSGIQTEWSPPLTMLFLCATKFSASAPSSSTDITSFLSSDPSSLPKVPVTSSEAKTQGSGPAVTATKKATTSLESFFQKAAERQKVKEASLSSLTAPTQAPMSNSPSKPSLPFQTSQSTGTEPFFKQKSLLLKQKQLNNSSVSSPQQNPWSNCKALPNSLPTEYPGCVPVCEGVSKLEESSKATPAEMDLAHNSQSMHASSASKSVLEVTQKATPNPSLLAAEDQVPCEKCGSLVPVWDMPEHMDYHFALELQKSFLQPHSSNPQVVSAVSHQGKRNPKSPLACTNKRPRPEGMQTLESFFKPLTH
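Pol eta (10 nM) was preincubated with compounds for 15 min at room temperature, after which fluorescent replication substrate (50 nM final) was added to start the reaction. Fluorescence was read kinetically at 0 and 10 min.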
POLI inh – DNA polymerase iota (human) inhibition; Q9UNA4; AID 588590; Potency, µM (highest dose often 115 µM), hits mostly inhibitors; Pol iota fluorescent replication assay, 10 min; 390,000 tested, 1% active
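Fluorescent replication assay read twice, at 0 min and 10 min after adding 50 nM (final) substrate. Enzyme (10 nM) and compounds were first incubated 15 min at room temperature; enzyme-free buffer wells were negative controls.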
Pol kappa inh – blocks human DNA polymerase kappa activity; 400,000 tested, 0.53% active; Q9UBT6; purified Pol kappa, fluorescent DNA synthesis assay, 10 min; Potency, µM (titrated, usually from 107 µM), usual class: inhibitors; AID 588579
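Kinetic fluorescence screen: compound preincubated 15 min RT with 10 nM enzyme; 50 nM substrate (final) initiates; reads at 0/10 min.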
FEN1 inhibitor – blocks human flap endonuclease 1. Recombinant FEN1 flap cleavage, fluorescence, 15 min. Potency, µM (series often up to 114 µM), hits mostly inhibitors. 390,000 tested, 0.35% active. AID 588795; also: nearly all actives have a fitted effect of over 65% in size
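Concentration–response screening of FEN1 (10 nM): 15 min compound preincubation at room temperature, reaction started with 50 nM substrate and read at 0 and 15 min. Corrected, normalized data were fitted by a four-parameter Hill equation.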
POLB inh – inhibitors of human DNA polymerase beta. P06746. Pol beta primer extension/strand displacement, fluorescence kinetic. Potency, µM (titrated, usually from 114 µM), most hits filed as inhibitors. 340,000 tested, 1.3% active. AID 485314
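Human Pol beta at 10 nM; strand-displacement substrate 50 nM final. Compound exposure 15 min at room temperature before start, reaction 10 min at room temperature.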
Of the large screens only hits and unclear results are named; the others gave an inactive call. Shown are actives, neighbours in structure and some others; about 2.8% of the full set was active somewhere. Unless noted, calls follow the shape of the dose curve; as a rule, active = well fitted curve in the direction sought with a large enough effect; inconclusive = small, poorly fitted or top-dose-only effect, or another doubt; inactive = no such curve, though single readings can be large; an effect the other way counts as inactive or inconclusive.

CCSc1nnc(NC(=O)CSc2nnc(Cc3cccn3C)n2-c2ccc(C)cc2)s1	POLI inh 50µM, POLB inh inconclusive (no result: PI5P4Ka inh)
C=CCN(c1ccccc1)S(=O)(=O)c1cccc(C(=O)NNC(=O)c2ccccc2O)c1	PI5P4Ka inh -56 (no result: POLB inh)
CCOc1ccccc1Nc1nc(-c2cccc(Cl)c2)c2c(n1)-c1ccccc1OC2	Pol kappa inh 89µM, FEN1 inhibitor 50µM, POLB inh 40µM (no result: PI5P4Ka inh)
Cc1cc(S(=O)(=O)NC(C)c2nnc3ccccn23)ccc1Br (centres undefined)	none (no result: POLB inh)
COC(=O)c1ccc(COc2ccccc2/C=N/Nc2cccc(C(=O)O)c2)cc1	POLH inh 79µM, POLI inh inconclusive, Pol kappa inh inconclusive
Cc1[nH]c2ccccc2c1N=Nc1ccccc1C(=O)O	PI5P4Ka inh inconclusive, POLH inh 35µM, POLI inh inconclusive, Pol kappa inh inconclusive, FEN1 inhibitor inconclusive, POLB inh 32µM
NS(=O)(=O)c1ccc(CCNC(=O)Cn2c(=O)c3cccn3c3ccc(F)cc32)cc1	POLB inh 44.7µM (no result: PI5P4Ka inh)
O=C(Nc1ccc(N2CCOCC2)cc1)c1csc([C@@H]2O[C@H](CO)[C@H](O)[C@H](O)[C@H]2O)n1	none (no result: POLH inh, POLI inh, Pol kappa inh, FEN1 inhibitor, POLB inh)
O=C1c2cccc3c(O)ccc(c23)C(=O)N1Cc1ccco1	PI5P4Ka inh inconclusive, POLH inh 32µM, POLI inh 20µM, Pol kappa inh inconclusive, FEN1 inhibitor inconclusive, POLB inh inconclusive
O=c1[nH][nH]c2c(N=Cc3ccccc3O)ccc(F)c12	PI5P4Ka inh -103.5, POLH inh 3.16µM, POLI inh 0.891µM, Pol kappa inh 3.98µM, FEN1 inhibitor 17.8µM, POLB inh 7.08µM
CC(=O)Nc1ccc(-c2ccc(NC(C)=O)c(O)c2)cc1O	PI5P4Ka inh inconclusive, POLH inh 35µM, POLI inh inconclusive, Pol kappa inh inconclusive, POLB inh inconclusive
O=C(O)c1ccc2c(c1)C(=O)N(N1C(=O)c3ccccc3C1=O)C2=O	POLB inh 25µM
CC(/C=N/NC(=O)CSc1nc2ccccc2n1C)=C\c1ccco1	POLH inh 14µM, POLI inh 56µM, Pol kappa inh inconclusive, POLB inh inconclusive
Cc1oc2cc3oc(=O)c(CCC(=O)NCCC(=O)O)c(C)c3cc2c1C	POLH inh 56µM
COc1ccccc1OCCOc1ccc(/C=C2/C(=N)N3OC(C)=CC3=NC2=O)cc1OC	POLH inh 4µM
O=c1c(-c2ccc(Cl)cc2)coc2c(CN3CCCCC3)c(O)ccc12	POLI inh 32µM
O=C(Nc1ccc(C2=NCCN2)cc1)c1ccc(Cl)c(C(=O)Nc2ccc(C3=NCCN3)cc2)c1	POLB inh 50µM (no result: PI5P4Ka inh, POLH inh, POLI inh, Pol kappa inh, FEN1 inhibitor)
O=C(Cn1ncc2c3ccccc3n(Cc3cccc(Cl)c3)c2c1=O)Nc1ccc(F)cc1F	POLH inh inconclusive, POLI inh inconclusive, Pol kappa inh inconclusive, POLB inh 22µM (no result: PI5P4Ka inh)
CN1CCN(C(CNC(=O)c2ccccc2)c2ccc3c(c2)OCO3)CC1 (centres undefined)	none (no result: PI5P4Ka inh)
O=c1[nH]c(=S)[nH]c2sc3c(c12)CCCCCC3	PI5P4Ka inh -60
O=C1C=C(c2ccc(-c3ccccc3)cc2)C[C@@H](c2ccc3c(c2)OCO3)C1	none (no result: POLB inh)
CCN(CC)C(=O)c1cccc(NC(=O)CCc2nc3sc4c(c3c(=O)[nH]2)CCCC4)c1	POLI inh inconclusive (no result: POLB inh)
CCc1nc2ccc(C(=O)NCCN3CCOCC3)cn2c1N(C)Cc1ccc(OC)cc1	none (no result: POLH inh, POLI inh, Pol kappa inh, FEN1 inhibitor, POLB inh)
Fc1ccc(-c2ccnc3nc(-n4cccc4)nn23)cc1	POLI inh 79µM, POLB inh inconclusive (no result: PI5P4Ka inh)
O=C(O)c1ccc2c(c1)C(=O)N(Cc1ccco1)C2=O	PI5P4Ka inh -69, POLH inh inconclusive, POLI inh inconclusive
CCOc1ccc(NC(=O)CSc2nc3nc(C)c(Cc4ccccc4)c(C)n3n2)cc1	none (no result: PI5P4Ka inh)
O=c1cc[nH]c2c1ccc1c(=O)cc[nH]c12	PI5P4Ka inh inconclusive, POLH inh 28µM, POLI inh inconclusive, Pol kappa inh inconclusive, FEN1 inhibitor inconclusive
COc1cccc(CNC(=O)CCc2c(C)c3cc4c(C)coc4cc3oc2=O)c1	none (no result: PI5P4Ka inh)
COc1ccc(CNC(=O)Nc2cn(CC(C)C)c(=O)c3ccccc23)c(OC)c1	POLI inh 22µM, FEN1 inhibitor inconclusive (no result: PI5P4Ka inh)
CC1=NN(c2ccccc2)C(=O)/C1=C/c1ccc(Cl)cc1	POLI inh inconclusive, FEN1 inhibitor inconclusive
Cc1oc2ncn(CC(C)C)c(=O)c2c1C(=O)N(CCN(C)C)Cc1ccccc1	none (no result: PI5P4Ka inh)
CSc1ncc(Cl)c(C(=O)Nc2cc(C(F)(F)F)ccc2Cl)n1	none (no result: PI5P4Ka inh)
C=CCn1c(Sc2ncc([N+](=O)[O-])s2)n[nH]c1=O	POLI inh 10µM
Cc1ccc(S(=O)(=O)NC(=O)C2(C)CCN2C(=O)c2ccccc2CCc2ccccc2)nc1 (centres undefined)	none (no result: POLH inh, POLI inh, Pol kappa inh, FEN1 inhibitor, POLB inh)
CCCC[n+]1c(/C=C/c2ccc(N(C)C)cc2)sc2ccccc21	POLI inh 50.1µM, Pol kappa inh inconclusive, FEN1 inhibitor 50.1µM (no result: PI5P4Ka inh, POLH inh, POLB inh)
CN(CC(=O)Nc1c(Cl)cccc1Cl)C(=O)c1ccc2nc[nH]c2c1	POLH inh inconclusive, POLI inh inconclusive (no result: POLB inh)
Cn1cc(-c2nc3cnc(N4CCNCC4)nc3n(Cc3ccc(F)cc3)c2=O)c2ccccc21	none (no result: PI5P4Ka inh, POLH inh, POLI inh, FEN1 inhibitor, POLB inh)
COc1ccc(Cn2c(-c3ccco3)nc3oc4cc(OC)ccc4c(=O)c3c2=O)cc1	POLH inh inconclusive, POLI inh inconclusive, Pol kappa inh inconclusive, FEN1 inhibitor inconclusive, POLB inh inconclusive
CCN(C(=O)Cc1c(C(=O)O)n(CC)c2ccccc12)c1cccc(C(F)(F)F)c1	none
CCCn1c(=S)[nH]c2sc3c(c2c1=O)CCCC3	none

Compound activity deposited in PubChem by National Center for Advancing Translational Sciences (NCATS).
